From ChEMBL document CHEMBL1961873, “Compounds: GSK PKIS; Assays: Nanosyn kinase panel” (2012) come the findings set out here.

The target of assay [1] is Sphingosine kinase 1 (Homo sapiens) (UniProt Q9NYA1). Conditions: at 1 µM.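 Also: mean SPHK1 inhibition value reported from the GSK PKIS kinase panel screen.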
Assay [2] deals with T1, Sphingosine kinase 2 (Homo sapiens) (UniProt Q9NRA0).
T1 sequence (whole entry): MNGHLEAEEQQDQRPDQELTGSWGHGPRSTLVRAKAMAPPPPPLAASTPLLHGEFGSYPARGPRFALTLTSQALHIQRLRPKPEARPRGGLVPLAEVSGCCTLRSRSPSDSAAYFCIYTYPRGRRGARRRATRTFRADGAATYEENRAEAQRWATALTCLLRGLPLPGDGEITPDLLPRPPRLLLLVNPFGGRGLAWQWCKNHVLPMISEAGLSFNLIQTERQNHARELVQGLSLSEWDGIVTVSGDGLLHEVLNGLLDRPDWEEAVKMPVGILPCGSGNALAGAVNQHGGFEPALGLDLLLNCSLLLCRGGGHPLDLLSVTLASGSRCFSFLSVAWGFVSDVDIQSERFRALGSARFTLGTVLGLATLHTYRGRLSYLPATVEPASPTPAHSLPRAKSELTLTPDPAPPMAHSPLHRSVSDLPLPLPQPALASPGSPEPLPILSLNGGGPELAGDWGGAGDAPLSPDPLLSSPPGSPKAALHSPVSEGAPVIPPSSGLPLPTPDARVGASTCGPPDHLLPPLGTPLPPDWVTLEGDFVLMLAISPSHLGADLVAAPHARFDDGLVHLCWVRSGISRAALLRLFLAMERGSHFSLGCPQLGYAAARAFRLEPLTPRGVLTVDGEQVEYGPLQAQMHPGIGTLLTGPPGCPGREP
Conditions: at 0.1 µM.

The target of assay [3] is T1, Sphingosine kinase 2 (Homo sapiens). The following applies: at 1 µM.
Assay [4] has as its target Casein kinase II subunit alpha (Homo sapiens) (UniProt P68400). Conditions: at 0.1 µM.
Assay [5] has the same target. Conditions: at 1 µM.
Assay [6] has as its target T2, Inhibitor of nuclear factor kappa-B kinase subunit alpha (Homo sapiens) (UniProt O15111).
T2 sequence (whole entry): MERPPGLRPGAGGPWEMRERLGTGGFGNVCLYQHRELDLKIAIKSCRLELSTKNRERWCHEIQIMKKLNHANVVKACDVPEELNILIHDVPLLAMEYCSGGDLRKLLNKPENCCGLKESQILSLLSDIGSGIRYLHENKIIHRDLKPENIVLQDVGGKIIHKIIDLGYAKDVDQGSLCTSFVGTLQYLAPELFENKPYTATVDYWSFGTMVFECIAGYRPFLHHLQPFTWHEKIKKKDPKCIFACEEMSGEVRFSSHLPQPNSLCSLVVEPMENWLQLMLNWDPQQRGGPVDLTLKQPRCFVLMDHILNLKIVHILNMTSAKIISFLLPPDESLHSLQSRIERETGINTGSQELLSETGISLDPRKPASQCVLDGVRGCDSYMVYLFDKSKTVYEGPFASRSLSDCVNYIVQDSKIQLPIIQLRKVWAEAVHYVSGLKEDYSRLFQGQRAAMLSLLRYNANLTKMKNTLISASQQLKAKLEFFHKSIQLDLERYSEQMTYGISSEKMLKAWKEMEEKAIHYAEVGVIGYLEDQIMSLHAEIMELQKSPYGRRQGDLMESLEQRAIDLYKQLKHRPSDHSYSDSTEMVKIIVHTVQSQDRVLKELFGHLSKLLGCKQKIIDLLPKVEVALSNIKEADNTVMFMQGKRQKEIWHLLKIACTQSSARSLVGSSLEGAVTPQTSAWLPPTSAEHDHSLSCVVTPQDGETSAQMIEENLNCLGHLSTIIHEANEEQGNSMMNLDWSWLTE
The following applies: at 0.1 µM.

Assay [7] addresses T2, Inhibitor of nuclear factor kappa-B kinase subunit alpha (Homo sapiens). Conditions: at 1 µM.
Assay [8] addresses T3, Inhibitor of nuclear factor kappa-B kinase subunit beta (Homo sapiens) (UniProt O14920).
T3 sequence (whole entry): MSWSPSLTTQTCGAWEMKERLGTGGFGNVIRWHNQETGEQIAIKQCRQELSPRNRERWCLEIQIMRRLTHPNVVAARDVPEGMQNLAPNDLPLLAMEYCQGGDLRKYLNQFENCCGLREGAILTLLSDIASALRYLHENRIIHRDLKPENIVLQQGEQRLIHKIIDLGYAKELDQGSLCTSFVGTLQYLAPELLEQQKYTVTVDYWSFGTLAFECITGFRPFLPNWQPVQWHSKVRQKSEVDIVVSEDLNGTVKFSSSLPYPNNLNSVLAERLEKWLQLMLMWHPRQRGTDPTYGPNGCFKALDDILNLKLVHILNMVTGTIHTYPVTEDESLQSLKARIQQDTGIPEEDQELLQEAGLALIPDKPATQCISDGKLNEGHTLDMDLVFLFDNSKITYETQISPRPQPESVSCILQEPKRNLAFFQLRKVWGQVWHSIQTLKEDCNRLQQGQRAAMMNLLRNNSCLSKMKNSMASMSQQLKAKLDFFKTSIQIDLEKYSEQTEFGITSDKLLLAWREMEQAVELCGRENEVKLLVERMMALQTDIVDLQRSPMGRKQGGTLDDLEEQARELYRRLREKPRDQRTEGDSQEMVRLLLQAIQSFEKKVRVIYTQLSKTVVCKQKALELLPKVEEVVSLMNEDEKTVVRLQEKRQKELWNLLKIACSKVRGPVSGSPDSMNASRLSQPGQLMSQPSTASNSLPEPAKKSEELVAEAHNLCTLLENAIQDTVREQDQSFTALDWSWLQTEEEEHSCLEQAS
Conditions: at 0.1 µM.

Assay [9] addresses T3, Inhibitor of nuclear factor kappa-B kinase subunit beta (Homo sapiens). The following applies: at 1 µM.
Assay [10] addresses T4, Inhibitor of nuclear factor kappa-B kinase subunit epsilon (Homo sapiens) (UniProt Q14164).
T4 sequence (whole entry): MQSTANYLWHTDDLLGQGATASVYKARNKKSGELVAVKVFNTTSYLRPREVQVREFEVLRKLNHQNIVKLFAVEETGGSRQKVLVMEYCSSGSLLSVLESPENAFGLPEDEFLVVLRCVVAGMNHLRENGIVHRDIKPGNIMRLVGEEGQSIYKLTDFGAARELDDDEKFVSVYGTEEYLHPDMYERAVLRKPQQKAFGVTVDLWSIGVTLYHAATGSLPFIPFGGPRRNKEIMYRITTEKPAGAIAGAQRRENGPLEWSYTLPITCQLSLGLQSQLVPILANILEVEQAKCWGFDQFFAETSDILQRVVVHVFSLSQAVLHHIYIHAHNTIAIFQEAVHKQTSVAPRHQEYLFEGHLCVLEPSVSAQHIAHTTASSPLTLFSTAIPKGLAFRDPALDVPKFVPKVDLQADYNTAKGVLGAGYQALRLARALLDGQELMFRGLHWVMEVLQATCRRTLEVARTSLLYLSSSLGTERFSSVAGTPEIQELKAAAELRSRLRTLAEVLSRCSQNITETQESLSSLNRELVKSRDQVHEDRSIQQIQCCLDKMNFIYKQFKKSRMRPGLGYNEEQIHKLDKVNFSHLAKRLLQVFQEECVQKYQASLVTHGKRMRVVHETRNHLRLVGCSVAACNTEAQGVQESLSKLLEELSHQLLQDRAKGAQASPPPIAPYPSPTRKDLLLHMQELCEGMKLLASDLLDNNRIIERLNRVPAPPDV
Conditions: at 0.1 µM.

Assay [11] has as its target T4, Inhibitor of nuclear factor kappa-B kinase subunit epsilon (Homo sapiens). Conditions: at 1 µM.
Assay [12] deals with T5, Serine/threonine-protein kinase Nek1 (Homo sapiens) (UniProt Q96PY6).
T5 sequence (whole entry): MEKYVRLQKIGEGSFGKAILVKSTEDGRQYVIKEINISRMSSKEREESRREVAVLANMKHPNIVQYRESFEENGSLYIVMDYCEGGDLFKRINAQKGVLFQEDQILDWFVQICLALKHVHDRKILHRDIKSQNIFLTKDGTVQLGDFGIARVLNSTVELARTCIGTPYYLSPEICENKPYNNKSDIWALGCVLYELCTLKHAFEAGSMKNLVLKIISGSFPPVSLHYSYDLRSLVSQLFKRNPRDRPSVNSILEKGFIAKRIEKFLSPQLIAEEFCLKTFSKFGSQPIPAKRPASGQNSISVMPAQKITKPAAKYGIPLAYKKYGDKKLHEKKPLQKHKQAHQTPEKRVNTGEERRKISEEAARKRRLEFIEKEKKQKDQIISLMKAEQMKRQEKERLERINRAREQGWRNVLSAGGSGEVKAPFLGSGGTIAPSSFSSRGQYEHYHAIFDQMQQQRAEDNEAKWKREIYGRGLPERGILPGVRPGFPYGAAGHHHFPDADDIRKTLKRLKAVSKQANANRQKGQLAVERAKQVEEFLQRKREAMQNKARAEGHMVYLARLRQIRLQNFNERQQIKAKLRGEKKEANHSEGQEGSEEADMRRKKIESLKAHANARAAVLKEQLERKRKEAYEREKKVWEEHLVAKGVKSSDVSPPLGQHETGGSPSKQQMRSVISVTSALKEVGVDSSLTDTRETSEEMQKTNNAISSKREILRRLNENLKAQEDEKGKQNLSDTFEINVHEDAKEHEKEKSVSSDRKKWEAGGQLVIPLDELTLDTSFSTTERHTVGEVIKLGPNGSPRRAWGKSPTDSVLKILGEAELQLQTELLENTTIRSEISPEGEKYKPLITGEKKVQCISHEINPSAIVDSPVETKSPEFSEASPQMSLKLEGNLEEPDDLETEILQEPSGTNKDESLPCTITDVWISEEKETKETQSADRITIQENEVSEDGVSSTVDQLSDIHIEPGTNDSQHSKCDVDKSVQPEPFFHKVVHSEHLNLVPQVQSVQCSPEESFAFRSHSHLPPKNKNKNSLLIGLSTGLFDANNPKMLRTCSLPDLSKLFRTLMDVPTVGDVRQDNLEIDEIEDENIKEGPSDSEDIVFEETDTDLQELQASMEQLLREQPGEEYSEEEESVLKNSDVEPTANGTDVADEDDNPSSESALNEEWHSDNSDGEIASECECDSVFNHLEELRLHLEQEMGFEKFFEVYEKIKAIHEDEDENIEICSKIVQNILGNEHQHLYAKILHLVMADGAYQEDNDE
The following applies: at 0.1 µM.

Assay [13] deals with T5, Serine/threonine-protein kinase Nek1 (Homo sapiens). Conditions: at 1 µM.
In assay [14] the target is T6, Serine/threonine-protein kinase Nek2 (Homo sapiens) (UniProt P51955).
T6 sequence (whole entry): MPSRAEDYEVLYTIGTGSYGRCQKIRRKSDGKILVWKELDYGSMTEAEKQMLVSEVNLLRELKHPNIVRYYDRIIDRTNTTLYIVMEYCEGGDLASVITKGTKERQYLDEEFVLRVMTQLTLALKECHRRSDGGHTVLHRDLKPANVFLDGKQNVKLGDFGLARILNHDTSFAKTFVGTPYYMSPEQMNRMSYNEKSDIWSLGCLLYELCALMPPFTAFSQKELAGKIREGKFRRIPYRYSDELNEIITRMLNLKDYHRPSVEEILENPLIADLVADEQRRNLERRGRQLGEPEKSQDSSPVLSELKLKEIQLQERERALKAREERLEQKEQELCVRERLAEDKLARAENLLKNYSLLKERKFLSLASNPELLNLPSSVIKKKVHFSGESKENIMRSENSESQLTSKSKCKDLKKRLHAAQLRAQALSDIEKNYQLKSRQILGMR
The following applies: at 0.1 µM.

For assay [15], the target named is T6, Serine/threonine-protein kinase Nek2 (Homo sapiens). Conditions: at 1 µM.
Assay [16] addresses Serine/threonine-protein kinase Nek6 (Homo sapiens) (UniProt Q9HC98). Conditions: at 0.1 µM.
Assay [17] has the same target. The following applies: at 1 µM.
Assay [18] deals with Serine/threonine-protein kinase Nek7 (Homo sapiens) (UniProt Q8TDX7). The following applies: at 0.1 µM.
Assay [19] shares this target. Conditions: at 1 µM.
In assay [20] the target is T7, Serine/threonine-protein kinase Nek9 (Homo sapiens) (UniProt Q8TD19).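 Also: reported value is the mean percent inhibition of NEK9.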
T7 sequence (whole entry): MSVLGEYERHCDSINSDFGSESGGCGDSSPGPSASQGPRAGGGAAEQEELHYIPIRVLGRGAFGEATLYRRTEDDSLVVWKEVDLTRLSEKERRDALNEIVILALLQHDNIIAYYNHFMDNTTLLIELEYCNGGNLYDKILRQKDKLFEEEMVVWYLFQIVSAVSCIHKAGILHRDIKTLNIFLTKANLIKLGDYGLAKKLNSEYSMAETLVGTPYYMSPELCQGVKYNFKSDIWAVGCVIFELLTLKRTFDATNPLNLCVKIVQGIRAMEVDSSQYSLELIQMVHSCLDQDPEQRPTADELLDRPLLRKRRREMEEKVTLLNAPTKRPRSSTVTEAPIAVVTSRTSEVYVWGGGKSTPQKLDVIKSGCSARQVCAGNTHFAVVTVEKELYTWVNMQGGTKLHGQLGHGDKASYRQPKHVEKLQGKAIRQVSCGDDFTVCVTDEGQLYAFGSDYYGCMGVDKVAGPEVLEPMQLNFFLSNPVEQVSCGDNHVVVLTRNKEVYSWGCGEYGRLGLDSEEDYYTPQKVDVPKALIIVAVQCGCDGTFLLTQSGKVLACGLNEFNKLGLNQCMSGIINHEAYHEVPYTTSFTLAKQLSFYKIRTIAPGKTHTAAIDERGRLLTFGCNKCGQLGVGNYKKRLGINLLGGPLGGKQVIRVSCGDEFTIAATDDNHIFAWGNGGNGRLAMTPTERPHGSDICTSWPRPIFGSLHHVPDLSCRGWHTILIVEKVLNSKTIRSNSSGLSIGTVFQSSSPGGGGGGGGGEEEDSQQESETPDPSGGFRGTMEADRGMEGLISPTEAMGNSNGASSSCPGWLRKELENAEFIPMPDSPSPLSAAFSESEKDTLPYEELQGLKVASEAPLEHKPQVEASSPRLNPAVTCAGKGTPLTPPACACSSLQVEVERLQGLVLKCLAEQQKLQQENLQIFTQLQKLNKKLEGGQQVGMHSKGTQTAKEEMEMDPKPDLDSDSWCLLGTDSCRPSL
Conditions: at 0.1 µM.

Chain of Serine/threonine-protein kinase Nek6 (Homo sapiens) (Q9HC98 whole entry): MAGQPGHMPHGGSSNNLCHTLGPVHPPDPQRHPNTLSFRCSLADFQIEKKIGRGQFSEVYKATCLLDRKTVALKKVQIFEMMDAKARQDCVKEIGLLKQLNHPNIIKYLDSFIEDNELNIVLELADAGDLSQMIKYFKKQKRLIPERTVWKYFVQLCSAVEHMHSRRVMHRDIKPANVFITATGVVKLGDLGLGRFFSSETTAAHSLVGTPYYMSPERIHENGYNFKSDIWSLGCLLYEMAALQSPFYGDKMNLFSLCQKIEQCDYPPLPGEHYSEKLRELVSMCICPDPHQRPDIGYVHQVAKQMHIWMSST
Chain of Casein kinase II subunit alpha (Homo sapiens) (P68400 whole entry, looked up): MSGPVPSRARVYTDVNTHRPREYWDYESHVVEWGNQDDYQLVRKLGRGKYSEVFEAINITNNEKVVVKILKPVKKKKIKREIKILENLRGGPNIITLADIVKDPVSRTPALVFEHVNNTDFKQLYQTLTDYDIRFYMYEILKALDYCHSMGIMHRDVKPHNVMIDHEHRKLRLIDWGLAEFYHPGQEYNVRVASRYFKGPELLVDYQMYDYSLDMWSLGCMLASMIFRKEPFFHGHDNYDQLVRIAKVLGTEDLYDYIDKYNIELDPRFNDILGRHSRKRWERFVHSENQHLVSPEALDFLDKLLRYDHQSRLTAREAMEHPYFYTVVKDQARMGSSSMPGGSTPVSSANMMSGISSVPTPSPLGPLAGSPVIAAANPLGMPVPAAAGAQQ
Chain of Serine/threonine-protein kinase Nek7 (Homo sapiens) (Q8TDX7 whole entry, looked up): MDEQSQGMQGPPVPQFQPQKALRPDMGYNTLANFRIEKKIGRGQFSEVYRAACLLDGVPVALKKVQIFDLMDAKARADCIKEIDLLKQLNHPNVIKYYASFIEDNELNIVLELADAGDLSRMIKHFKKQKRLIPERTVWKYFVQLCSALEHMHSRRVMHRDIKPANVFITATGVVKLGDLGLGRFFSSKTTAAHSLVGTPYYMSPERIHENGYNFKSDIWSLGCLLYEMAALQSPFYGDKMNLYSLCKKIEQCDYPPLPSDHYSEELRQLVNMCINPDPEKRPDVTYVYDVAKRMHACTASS
Chain of Sphingosine kinase 1 (Homo sapiens) (Q9NYA1 whole entry): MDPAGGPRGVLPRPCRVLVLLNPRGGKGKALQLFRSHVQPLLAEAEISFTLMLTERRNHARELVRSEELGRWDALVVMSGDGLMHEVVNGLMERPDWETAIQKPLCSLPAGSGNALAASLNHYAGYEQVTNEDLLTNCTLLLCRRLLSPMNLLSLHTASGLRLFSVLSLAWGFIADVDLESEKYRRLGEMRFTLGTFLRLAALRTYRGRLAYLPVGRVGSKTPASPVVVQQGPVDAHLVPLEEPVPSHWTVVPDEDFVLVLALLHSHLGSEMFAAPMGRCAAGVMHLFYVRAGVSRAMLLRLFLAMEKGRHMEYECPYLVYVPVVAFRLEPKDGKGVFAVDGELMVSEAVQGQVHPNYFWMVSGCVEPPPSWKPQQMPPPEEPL

As a reminder, the inhibition is the change of the read-out against control, counted positive when it falls. In the case of `COc1ccc2cc(-c3c(-c4ccncc4)nc(-c4ccc(S(C)(=O)=O)cc4C)n3C)ccc2c1`, the inhibition in [1] is -0.37%; in assay [2] it was -0.27%; in assay [3] it was 4.01%; in [4] it was 3.63%; in [5], 4.57%; in [6], -0.1%. The inhibition in assay [7] was 3.23%; in assay [8] it was 6.82%; in assay [9] it was 7.83%; in assay [10], 6.25%; in [11], 7.25%; in assay [12], 3.37%. In addition, the inhibition in assay [13] was determined as 4.4%; in [14] it was 5.82%; in [15], 4.5%; in assay [16], 0.49%; in assay [17] it was 4.51%; in assay [18], 5.77%. Further, the inhibition in assay [19] stood at 4.57%; in assay [20], 6.52%.
